Measured values published in PubChem BioAssay (Tox21).
A number with no mark means an inactive call. Records with an inconclusive call do not appear. A call without a number means that no potency is given here. The source made the active and inactive calls. Unless noted, calls come from the whole dose curve; as a rule, active = well fitted curve in the direction sought with a large enough effect in the repeat runs; inconclusive = weak or mixed curves; inactive = no such curve, though single readings can be large; an effect the other way counts as inactive or inconclusive.

Experiments:
[1] = qHTS assay to identify small molecule agonists of the androgen receptor (AR) signaling pathway in the presence of an antagonist - cell viability counter screen (AID 1259379);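 note: MDA-kb2 human breast cancer cells carrying an MMTV luciferase reporter; series mostly up to about 92 µM; nearly all actives have a fitted effect of over 25% in size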
Outline: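 Each compound was tested at 15 concentrations on MDA-kb2 cells in the presence of 3.0uM nilutamide. Viability was measured by CellTiter-Fluor fluorescence after a 16 hr incubation at 37C in a CO2-free atmosphere.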

[2] = qHTS assay to identify small molecule agonists of the estrogen receptor beta (ER-beta) signaling pathway - cell viability counter screen (AID 1259380); note: nearly all actives have a fitted effect of over 30% in size; note: potency is the fitted concentration of half-maximal effect
Outline: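 Compounds dissolved in DMSO were pin-transferred onto ER-beta-UAS-bla HEK293T cells that had settled 6 hr, and exposure ran 16 hr at 37C. Following the reporter read, CellTiter-Glo luminescence after 30 min at room temperature indicated cytotoxicity.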

[3] = qHTS assay to identify small molecule antagonists of the estrogen receptor beta (ER-beta) signaling pathway - cell viability counter screen (AID 1259382);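 note: HEK293T cells carrying ER-beta-UAS-bla reporter stimulated with estradiol; series mostly up to about 92 µM; nearly all actives have a fitted effect of over 55% in size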
Outline: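 CellTiter-Glo ATP luminescence measured after the LiveBLAzer read in the same wells; ER-beta-UAS-bla HEK293T cells, 16 hr compound treatment with 1nM 17-beta-estradiol agonist at 37C, 5% CO2.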

[4] = target: Estrogen receptor (Homo sapiens) (UniProt P03372); assay: qHTS assay to identify small molecule agonists of the estrogen receptor alpha (ER-alpha) signaling pathway in the presence of an antagonist (AID 1259383; calls by dose curve; note: top concentration of the series differs between compounds; nearly all actives have a fitted effect of over 15% in size)
Outline: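 Luminescent ERE-luciferase reporter, VM7Luc4E2 cells (endogenous ER-alpha); 10.0nM ICI-182,780 final; 15-point compound titration; 22hr at 37C; ONE-Glo, 30min RT.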

[5] = qHTS assay to identify small molecule agonists or antagonists of the thyroid stimulating hormone receptor (TSHR) signaling pathway - wild type cell line counter screen (AID 1259384; calls by dose curve)
Outline: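 Wild-type Hek293 cells, 800/well, 18 h at 37C, then compound with Ro20-1724 for 30 min RT. cAMP by HTRF (cAMP-d2/anti-cAMP cryptate), 1 h RT, fluorescence read. 15 concentrations, triplicates.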

[6] = target: Thyrotropin receptor (Homo sapiens) (UniProt P16473); assay: qHTS assay to identify small molecule antagonists of the thyroid stimulating hormone receptor (TSHR) signaling pathway (AID 1259385; calls by dose curve; note: nearly all actives have a fitted effect of over 20% in size)
Outline: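 TSHR-HEK293 cells (800/well) plated 18 h, then compounds with Ro20-1724 and TSH at 1.5 ng/mL final, 30 min at room temperature. cAMP quantified by HTRF (cAMP-d2/anti-cAMP-cryptate, 1 h); 15 concentrations in triplicate.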

[7] = qHTS assay to identify small molecule agonists of the estrogen receptor alpha (ER-alpha) signaling pathway in the presence of an antagonist - cell viability counter screen (AID 1259386);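 note: series mostly up to about 92 µM; cells exposed to compounds for 22 h at 37 °C before the viability read; nearly all actives have a fitted effect of over 30% in size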
Outline: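 Using estrogen-depleted VM7Luc4E2 cells, the 15-concentration compound series was applied together with 10.0nM ICI-182,780 and incubated 22hr at 37C/5% CO2. Cell viability was then scored by CellTiter-Fluor.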

[8] = target: Progesterone receptor (Homo sapiens) (UniProt P06401); assay: qHTS assay to identify small molecule agonists of the progesterone receptor (PR) signaling pathway (AID 1346784; calls by dose curve; note: nearly all actives have a fitted effect of over 30% in size)
Outline: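 Agonist qHTS: compounds pinned onto 3,000 PR-UAS-bla HEK 293T cells per well in charcoal-stripped serum medium, 16hr at 37C, then beta-lactamase activity measured by LiveBLAzer FRET fluorescence after 2 hours at room temperature.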

[9] = target: Progesterone receptor (Homo sapiens) (UniProt P06401); assay: qHTS assay to identify small molecule antagonists of the progesterone receptor (PR) signaling pathway (AID 1346795; active = well fitted inhibition curve with a large enough effect in the signal ratio in the repeat runs, not every such curve was filed as active; the % refers to the signal ratio)
Outline: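 Antagonist mode with agonist R5020 at 1 nM final and 16 hr incubation at 37C. Reporter was beta-lactamase driven by UAS in HEK293T (PR-UAS-bla), 2% charcoal-stripped serum; signal from LiveBLAzer FRET substrate, 2 hr at room temperature.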

[10] = qHTS assay to identify small molecule agonists of the progesterone receptor (PR) signaling pathway - cell viability counter screen (AID 1346799; calls by dose curve; note: nearly all actives have a fitted effect of over 45% in size)
Outline: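 Cytotoxicity measured by CellTiter-Glo luminescence (30 min, RT) in the same wells as the PR beta-lactamase agonist read. Those HEK293T cells had 16 h compound treatment at 37 C in 2% charcoal-stripped FBS medium.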

[11] = qHTS assay to identify small molecule antagonists of the TGF-beta/Smad signaling pathway - cell viability counter screen (AID 1346824); note: nearly all actives have a fitted effect of over 50% in size
Outline: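 SBE-bla HEK 293T cells, incubated overnight, then compound plus 0.25 ng/mL TGF-beta1 (stock added) for 5 hr at 37 C. Viability was read in the same wells by CellTiter-Glo luminescence after 30 min at room temperature.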

[12] = qHTS assay to identify small molecule agonists of the TGF-beta/Smad signaling pathway - cell viability counter screen (AID 1346829); note: top concentration of the series differs between compounds; nearly all actives have a fitted effect of over 45% in size
Outline: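 Tox21 qHTS format: SBE-bla HEK 293T cells treated with DMSO-dissolved compounds for 5 hr; CellTiter-Glo luminescence after 30 min at room temperature.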

[13] = qHTS assay to identify small molecule agonists of the TGF-beta/Smad signaling pathway (AID 1346859; active = well fitted activation curve with a large enough effect in the signal ratio in the repeat runs, not every such curve was filed as active; the % refers to the signal ratio; note: series mostly up to about 77 µM)
Outline: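 Fluorescence (ex 405 nm; em 460 and 530 nm) was read 2 h after LiveBLAzer FRET substrate at RT. The preceding compound treatment of overnight-plated SBE-bla HEK293T cells lasted 5 h at 37 C.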

[14] = target: Thyrotropin-releasing hormone receptor (Homo sapiens) (UniProt P34981); assay: qHTS assay to identify small molecule antagonists of the thyrotropin-releasing hormone receptor (TRHR) signaling pathway (AID 1346877; active = well fitted inhibition curve with a large enough effect in the repeat runs, not every such curve was filed as active; note: series mostly up to about 51 µM)
Outline: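 Calcium signal in dye-loaded TRHR/HEK293 cells; compounds added 5 min before TRH (1 nM final); fluorescence monitored 3 min at 1 s steps.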

[15] = target: Thyrotropin-releasing hormone receptor (Homo sapiens) (UniProt P34981); assay: qHTS assay to identify small molecule agonists of the thyrotropin-releasing hormone receptor (TRHR) signaling pathway (AID 1346891; calls by dose curve; note: series mostly up to about 58 µM)
Outline: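 Agonist-mode intracellular calcium readout: kinetic fluorescence over 3 min at 1 s intervals after compound addition to TRHR-HEK293 cells (18 h seeded, 2 h dye-loaded at 37 C). Fifteen concentrations, triplicates.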

[16] = Human pregnane X receptor (PXR) small molecule agonists, qHTS cell viability counter screen (AID 1346977); note: nearly all actives have a fitted effect of over 50% in size
Outline: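 Same-well viability read: CellTiter-Fluor added after 23 hr compound exposure, fluorescence measured 1 hr later. Cells were PXR-Luc HepG2 seeded at 2,000/well in 5% charcoal-stripped FBS medium, rested 5 hr before dosing at 37 C.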

[17] = qHTS assay to identify small molecule antagonists of the progesterone receptor (PR) signaling pathway - cell viability counter screen (AID 1346798); note: series mostly up to about 92 µM; nearly all actives have a fitted effect of over 50% in size
Outline: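 Cytotoxicity read as CellTiter-Glo luminescence (30 min, room temperature) in the same wells as the beta-lactamase readout. HEK293T PR-UAS-bla cells in charcoal-stripped 2% FBS received compound and R5020, then 16 h at 37C, 5% CO2.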

[18] = target: Androgen receptor (Homo sapiens) (UniProt P10275); assay: qHTS assay to identify small molecule agonists of the androgen receptor (AR) signaling pathway in the presence of an antagonist (AID 1259381; calls by dose curve; note: nearly all actives have a fitted effect of over 15% in size)
Outline: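 Plated MDA-kb2 cells (3,000/well) were pre-incubated 5hr, given nilutamide (3.0uM final) or buffer, then dosed with compounds in DMSO at 15 concentrations. Luciferase activity was quantified by luminescence after 16hr at 37C.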

Thyrotropin receptor (Homo sapiens), sequence (P16473 whole entry, looked up): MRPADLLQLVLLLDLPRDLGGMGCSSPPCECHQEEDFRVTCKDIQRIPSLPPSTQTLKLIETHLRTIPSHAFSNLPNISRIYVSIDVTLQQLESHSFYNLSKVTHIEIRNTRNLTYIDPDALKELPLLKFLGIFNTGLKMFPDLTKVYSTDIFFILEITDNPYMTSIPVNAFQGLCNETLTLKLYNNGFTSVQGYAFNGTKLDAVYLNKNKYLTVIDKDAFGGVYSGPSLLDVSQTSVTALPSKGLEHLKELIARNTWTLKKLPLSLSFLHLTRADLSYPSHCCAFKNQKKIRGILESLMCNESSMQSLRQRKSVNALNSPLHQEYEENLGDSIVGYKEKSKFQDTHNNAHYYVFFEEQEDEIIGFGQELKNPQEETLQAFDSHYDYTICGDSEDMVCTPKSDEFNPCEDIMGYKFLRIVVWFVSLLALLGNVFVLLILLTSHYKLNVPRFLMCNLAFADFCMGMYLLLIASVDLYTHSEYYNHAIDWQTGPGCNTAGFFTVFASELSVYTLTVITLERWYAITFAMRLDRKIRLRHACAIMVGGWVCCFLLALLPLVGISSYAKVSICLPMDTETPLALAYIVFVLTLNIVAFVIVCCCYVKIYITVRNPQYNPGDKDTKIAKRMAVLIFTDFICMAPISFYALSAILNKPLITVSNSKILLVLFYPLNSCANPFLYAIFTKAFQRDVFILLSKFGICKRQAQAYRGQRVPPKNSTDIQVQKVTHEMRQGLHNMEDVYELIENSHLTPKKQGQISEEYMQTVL
Progesterone receptor (Homo sapiens), sequence (P06401 whole entry, looked up): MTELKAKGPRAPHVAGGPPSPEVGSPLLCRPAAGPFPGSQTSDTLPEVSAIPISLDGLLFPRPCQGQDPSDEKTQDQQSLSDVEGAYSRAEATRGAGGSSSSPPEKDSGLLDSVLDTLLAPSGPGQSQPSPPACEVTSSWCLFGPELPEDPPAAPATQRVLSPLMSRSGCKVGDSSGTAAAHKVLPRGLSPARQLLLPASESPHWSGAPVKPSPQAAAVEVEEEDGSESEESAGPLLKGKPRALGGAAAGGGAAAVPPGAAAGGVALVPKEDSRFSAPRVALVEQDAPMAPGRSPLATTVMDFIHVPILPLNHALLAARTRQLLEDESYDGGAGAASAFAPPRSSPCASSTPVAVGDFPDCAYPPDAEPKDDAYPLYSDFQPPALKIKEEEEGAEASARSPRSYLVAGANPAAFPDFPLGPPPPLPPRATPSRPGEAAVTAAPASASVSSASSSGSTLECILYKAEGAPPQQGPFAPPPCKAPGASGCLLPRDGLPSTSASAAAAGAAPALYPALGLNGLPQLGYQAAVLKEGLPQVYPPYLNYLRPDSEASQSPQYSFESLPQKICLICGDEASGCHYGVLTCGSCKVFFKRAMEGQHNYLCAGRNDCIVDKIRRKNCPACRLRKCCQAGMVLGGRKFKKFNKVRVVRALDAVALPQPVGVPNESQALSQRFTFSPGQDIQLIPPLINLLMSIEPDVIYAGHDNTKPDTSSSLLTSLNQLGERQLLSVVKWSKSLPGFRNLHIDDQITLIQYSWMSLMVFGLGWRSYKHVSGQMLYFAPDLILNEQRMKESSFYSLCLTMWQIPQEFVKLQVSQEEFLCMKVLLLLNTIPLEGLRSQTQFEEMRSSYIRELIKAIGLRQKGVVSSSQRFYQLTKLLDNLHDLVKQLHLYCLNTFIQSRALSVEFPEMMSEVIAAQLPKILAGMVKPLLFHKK
Thyrotropin-releasing hormone receptor (Homo sapiens), sequence (P34981 whole entry, looked up): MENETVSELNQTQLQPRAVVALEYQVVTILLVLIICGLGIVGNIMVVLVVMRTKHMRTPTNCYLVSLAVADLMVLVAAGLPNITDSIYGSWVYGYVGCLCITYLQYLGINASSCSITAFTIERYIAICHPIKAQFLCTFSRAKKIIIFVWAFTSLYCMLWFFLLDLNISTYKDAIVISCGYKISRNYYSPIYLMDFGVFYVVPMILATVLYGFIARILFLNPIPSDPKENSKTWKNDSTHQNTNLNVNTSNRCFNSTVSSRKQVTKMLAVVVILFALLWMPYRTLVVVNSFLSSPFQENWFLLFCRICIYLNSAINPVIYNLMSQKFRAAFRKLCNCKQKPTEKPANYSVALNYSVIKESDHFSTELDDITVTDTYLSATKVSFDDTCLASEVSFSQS
Estrogen receptor (Homo sapiens), sequence (P03372 whole entry, looked up): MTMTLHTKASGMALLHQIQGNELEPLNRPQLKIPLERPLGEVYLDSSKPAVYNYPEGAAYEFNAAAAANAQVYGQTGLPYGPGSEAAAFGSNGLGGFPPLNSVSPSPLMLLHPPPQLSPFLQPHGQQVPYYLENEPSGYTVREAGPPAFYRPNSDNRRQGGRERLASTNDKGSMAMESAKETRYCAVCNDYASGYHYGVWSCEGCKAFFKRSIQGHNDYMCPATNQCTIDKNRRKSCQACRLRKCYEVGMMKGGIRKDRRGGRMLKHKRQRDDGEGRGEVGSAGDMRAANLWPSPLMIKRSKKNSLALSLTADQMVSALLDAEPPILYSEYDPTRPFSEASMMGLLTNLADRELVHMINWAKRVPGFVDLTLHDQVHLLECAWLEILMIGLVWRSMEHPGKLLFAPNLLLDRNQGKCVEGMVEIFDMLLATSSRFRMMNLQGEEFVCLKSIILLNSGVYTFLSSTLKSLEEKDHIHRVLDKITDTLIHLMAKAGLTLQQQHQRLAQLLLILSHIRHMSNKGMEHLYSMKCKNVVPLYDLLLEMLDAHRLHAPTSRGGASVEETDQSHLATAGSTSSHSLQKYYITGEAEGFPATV
Androgen receptor (Homo sapiens), sequence (P10275 whole entry, looked up): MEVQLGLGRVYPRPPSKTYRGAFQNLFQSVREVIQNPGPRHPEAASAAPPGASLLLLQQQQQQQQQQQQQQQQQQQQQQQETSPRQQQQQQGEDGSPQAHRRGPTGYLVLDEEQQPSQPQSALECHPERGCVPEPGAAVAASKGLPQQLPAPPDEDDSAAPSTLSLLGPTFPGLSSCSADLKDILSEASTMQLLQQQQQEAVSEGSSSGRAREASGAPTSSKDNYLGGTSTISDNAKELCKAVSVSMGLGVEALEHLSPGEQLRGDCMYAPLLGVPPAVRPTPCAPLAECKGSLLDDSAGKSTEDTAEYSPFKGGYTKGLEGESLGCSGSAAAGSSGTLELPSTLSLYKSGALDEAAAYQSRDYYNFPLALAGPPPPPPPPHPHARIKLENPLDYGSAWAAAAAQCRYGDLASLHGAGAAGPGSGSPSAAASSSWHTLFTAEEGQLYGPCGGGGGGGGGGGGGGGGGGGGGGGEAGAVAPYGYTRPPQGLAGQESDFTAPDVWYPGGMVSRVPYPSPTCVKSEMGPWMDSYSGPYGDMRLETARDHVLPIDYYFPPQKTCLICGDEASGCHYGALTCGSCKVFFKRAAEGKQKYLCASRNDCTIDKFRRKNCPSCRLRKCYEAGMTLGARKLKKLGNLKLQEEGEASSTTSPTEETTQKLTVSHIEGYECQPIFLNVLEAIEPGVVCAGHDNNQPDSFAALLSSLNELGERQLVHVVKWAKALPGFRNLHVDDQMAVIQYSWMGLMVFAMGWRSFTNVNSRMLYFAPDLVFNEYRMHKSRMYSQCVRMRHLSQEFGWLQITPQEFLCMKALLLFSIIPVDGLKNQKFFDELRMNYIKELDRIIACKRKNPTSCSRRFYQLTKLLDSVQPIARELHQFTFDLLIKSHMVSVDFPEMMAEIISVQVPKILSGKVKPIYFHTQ

SMILES | Potency [1] | Potency [2] | outcome [3] | outcome [4] | outcome [5] | outcome [6] | Potency [7] | Potency [8] | Potency [9] | Potency [10] | outcome [11] | outcome [12] | outcome [13] | outcome [14] | Potency [15] | Potency [16] | Potency [17] | Potency [18]
N[C@@H](CCC(=O)O)C(=O)O | inactive | inactive | inactive | inactive | inactive | inactive | inactive | inactive | inactive | inactive | inactive | inactive | inactive | inactive | inactive | inactive |  | 
c1coc(CNc2ncnc3nc[nH]c23)c1 | inactive | inactive | inactive | inactive | inactive | inactive | inactive | inactive | inactive |  | inactive | inactive | inactive | inactive | inactive |  | inactive | 
CN(C)C(=O)Oc1cccc([N+](C)(C)C)c1 | inactive | inactive | inactive | inactive | inactive |  | inactive |  | inactive | inactive | inactive | inactive | inactive | inactive | inactive | inactive |  | 
CC(C)(C)C(=O)Oc1ccc(S(=O)(=O)Nc2ccccc2C(=O)NCC(=O)O)cc1 | inactive | inactive | inactive | inactive | inactive | inactive | inactive | inactive | inactive | inactive | inactive | inactive | inactive |  | inactive | inactive | inactive | 
CCOc1ccc2nc(S(N)(=O)=O)sc2c1 | inactive | inactive | inactive | inactive |  | inactive | inactive | inactive |  | inactive | inactive | inactive | inactive | inactive | inactive | inactive | inactive | 
Cc1ccnc(NS(=O)(=O)c2ccc(N)cc2)n1 | inactive | inactive | inactive | inactive | inactive | inactive | inactive | inactive | inactive | inactive | inactive | inactive | inactive |  |  | inactive | inactive | 
CCN1C=CN(C)C1C (centres undefined) | inactive | inactive | inactive | inactive | inactive |  | inactive | inactive | inactive | inactive | inactive | inactive | inactive |  | inactive | inactive | inactive | 
CO/N=C(\C(=O)N[C@@H]1C(=O)N2C(C(=O)O)=C(CSc3nc(=O)c(O)nn3C)CS[C@H]12)c1csc(N)n1 | inactive | inactive | inactive | inactive | inactive | inactive | inactive | inactive |  | inactive | inactive | inactive | inactive | inactive | inactive | inactive |  | 
FB(F)F | inactive | inactive | inactive | inactive | inactive | inactive | inactive | inactive | inactive | inactive |  | inactive | inactive | inactive | inactive | inactive |  | 
Nc1ccn([C@@H]2O[C@H](CO)[C@@H](O)[C@@H]2O)c(=O)n1 | inactive | inactive | inactive | inactive |  |  | inactive | inactive | inactive | inactive | inactive | inactive | inactive | inactive | inactive |  |  | 
CCCCCCCCCCCCCCCCCCO | inactive | inactive | inactive | inactive | inactive | inactive | inactive | inactive | inactive | inactive | inactive | inactive | inactive | inactive | inactive | inactive |  | 
CC(C)(C)C(=O)c1ccccc1 | inactive | inactive | inactive | inactive | inactive |  | inactive | inactive | inactive | inactive |  | inactive | inactive |  |  | inactive |  | 
O=C(O)CC(C(=O)O)S(=O)(=O)O (centres undefined) | inactive | inactive | inactive | inactive | inactive | inactive | inactive | inactive | inactive | inactive | inactive | inactive | inactive | inactive | inactive | inactive |  | 
CCCC(C)C(=O)OCC (centres undefined) | inactive | inactive | inactive | inactive | inactive |  | inactive | inactive | inactive | inactive | inactive | inactive | inactive | inactive | inactive | inactive | inactive | 
CCC1C(=O)OCC1Cc1cncn1C (centres undefined) | inactive | inactive | inactive | inactive | inactive |  | inactive | inactive | inactive |  | inactive | inactive | inactive | inactive |  | inactive | inactive | 
CCCCOC(=O)CCC(C)=O | inactive | inactive | inactive | inactive | inactive | inactive | inactive | inactive | inactive | inactive |  | inactive | inactive | inactive |  | inactive | inactive | 
Cc1nc2ccc(CN(C)c3ccc(C(=O)N[C@@H](CCC(=O)O)C(=O)O)s3)cc2c(=O)[nH]1 | inactive | 150 nM (active) |  |  | inactive | inactive | inactive | inactive | inactive | inactive | inactive | inactive | inactive | inactive | inactive | inactive | inactive | inactive
